Experimental data reported in PubChem BioAssay AID1220 (Sanford-Burnham Center for Chemical Genomics, 2008).
Screen size: about 190,000 compounds; about 1,300 (0.68%) were called active. Cut-off read from the data, not from the text of the source: active = inhibition above about 50%; inactive = the rest. This excerpt belongs to a sample that is enriched for actives.

Target: Mannose-6-phosphate isomerase (Homo sapiens) (UniProt P34949)
Test: human PMI inhibitors, high substrate, primary screen, biochemical, fluorescence intensity, high mannose 6-phosphate (AID 1220)
Conditions: recombinant PMI enzyme, coupled fluorescence intensity; at 20 µM; active compounds read high

Sequence of Mannose-6-phosphate isomerase (Homo sapiens) (P34949 whole entry, looked up): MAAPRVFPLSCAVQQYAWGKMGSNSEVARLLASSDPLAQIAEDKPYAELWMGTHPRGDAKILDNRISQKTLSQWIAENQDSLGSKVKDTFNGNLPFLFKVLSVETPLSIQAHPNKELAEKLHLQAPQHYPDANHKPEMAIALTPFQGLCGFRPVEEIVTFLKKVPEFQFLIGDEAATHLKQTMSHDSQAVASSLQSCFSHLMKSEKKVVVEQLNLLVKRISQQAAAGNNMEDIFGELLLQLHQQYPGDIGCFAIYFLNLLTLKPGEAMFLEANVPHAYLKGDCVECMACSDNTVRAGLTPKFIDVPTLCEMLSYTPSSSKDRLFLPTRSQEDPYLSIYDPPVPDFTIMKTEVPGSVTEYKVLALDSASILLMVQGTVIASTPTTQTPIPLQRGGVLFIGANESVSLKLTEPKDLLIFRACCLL

SMILES	inhibition
COc1ccccc1CNC(=O)COc1ccc([N+](=O)[O-])cc1	2.1% (inactive)
COc1cc(-c2nc3ccccn3c2/N=C/c2cccc(OC)c2O)ccc1O	61.6% (active)
C#CCOCCOCCOCCNc1nc(N2CCN(C(=O)[C@H](CCC(=O)O)n3cc(C(N)Cc4ccc(O)cc4)nn3)CC2)nc(N2CCN(C(=O)[C@H](CCC(=O)O)n3cc(C(N)[C@H](C)CC)nn3)CC2)n1 (stereo partly specified)	-33.1% (inactive)
COC(=O)c1ccccc1NC(=O)COc1ccccc1[N+](=O)[O-]	-1.9% (inactive)
S=C(NCCc1ccncc1)Nc1cccc2ccccc12	18.9% (inactive)
COc1cccc(NC(=O)N2CCCC2C(=O)Nc2ccc3c(c2)OCCO3)c1 (stereo unspecified)	7% (inactive)
CCN1/C(=C/c2cc[n+](C)cc2)C=Cc2cc(C)ccc21	66.7% (active)
O=C1C(Cl)=C(Nc2ccccc2)C(=O)c2ccccc21	52.5% (active)
O=C(O)CCNS(=O)(=O)c1ccccc1Br	-4% (inactive)
Cc1nccn1Cc1cccc2ccccc12	-0.7% (inactive)
CCCCCOC(=O)CSc1nc2c(c(=O)[nH]c(=O)n2C)n1CCc1ccccc1	107% (active)
O=C(CSc1nc2ccccc2n1CC(=O)N1CCCC1)NCc1ccc2c(c1)OCO2	-0.8% (inactive)
CC(=O)c1c(C)nc(-c2ccccc2)nc1N	-1.3% (inactive)
Cn1c(/C(C#N)=C/c2cccc(O)c2)nc2ccccc21	6.4% (inactive)
CCCCc1nnc(NC(=O)C(C)Sc2nc(N)cc(=O)[nH]2)s1 (stereo unspecified)	0.4% (inactive)
COc1ccc(N2C(C(C)=O)=NN(c3ccccc3)C2c2cccs2)cc1 (stereo unspecified)	10.7% (inactive)
O=c1cc(C(F)(F)F)nc(-c2ccccc2)[nH]1	0.9% (inactive)
COc1ccc(/C=N\NC(=O)c2cccc(Br)c2)c(OC)c1	3% (inactive)
OCCn1c(CSc2nc3ccccc3n2CCO)nc2ccccc21	3% (inactive)
CCOC(=O)c1c(-c2cccc([N+](=O)[O-])c2)csc1N	50.3% (active)
CCOC(=O)c1sc(NC(=S)NC(=O)c2ccccc2Cl)c(C(=O)OCC)c1C	5.4% (inactive)

SMILES	inhibition
COCCCNC(=O)CCCCCNS(=O)(=O)c1ccc(Br)cc1	-6.2% (inactive)
CCOC(=O)/C(=N\O)C1=NC(C)(C)Cc2ccccc21	-11.3% (inactive)
CCC(CC)c1nnc(NC(=O)c2ccco2)s1	8.5% (inactive)
Cc1[nH]c2ccccc2c1/C=N/n1cnnc1	-4.2% (inactive)
Cn1c(C(=O)NC2CC2)cc2c(=O)n(C)c3ccccc3c21	0% (inactive)
O=S(=O)(O/N=C1\CCCc2ccccc21)c1ccc(Cl)cc1	-28.3% (inactive)
O=C(c1nc2ncccn2n1)N1CCN(c2ccc(F)cc2)CC1	15% (inactive)
CSc1ccccc1NC(=O)COc1ccc(Cl)cc1	3.4% (inactive)
O=C(/C=C/c1ccc(Cl)cc1Cl)N1CCc2ccccc21	-2.2% (inactive)
CC(C)C(c1nnnn1Cc1ccc(F)cc1)N1CCN(c2ccc(O)cc2)CC1 (stereo unspecified)	66.2% (active)
CC(CCc1ccccc1)NC(=O)CN1CCN(c2ccc(O)cc2)CC1 (stereo unspecified)	65.2% (active)
CC(/C=C/c1ccccc1)=N/NC(=O)CCC(=O)Nc1ccccc1C	-55.7% (inactive)
O=c1c2c(nc3n1CCCCC3)-c1ccccc1CC21CCCCC1	1.4% (inactive)
COc1ccc(C(=O)/C=C/c2ccccc2)c(O)c1	5.8% (inactive)
Cn1c(=O)c2c(nc(SCC(=O)Nc3ccccc3)n2C)n(C)c1=O	6.1% (inactive)
CCN(CC)S(=O)(=O)c1cccc(C(=O)N/N=C/c2cccc(O)c2O)c1	53.1% (active)
Cc1nc2ccc(NC(=S)N3CCC(C)CC3)cc2nc1C	55.4% (active)
COCCNC(=O)/C(C#N)=C/c1cc(Br)c(O)c(OC)c1	15.5% (inactive)
Clc1cccc(-c2nnc3sc(-c4ccc5c(c4)OCO5)nn23)c1	6% (inactive)
CCN=c1scc(-c2ccco2)n1/N=C/c1ccc(O)cc1	-22.4% (inactive)
CC(C)OCCCNC(=S)NNC(=O)C(c1ccccc1)c1ccccc1	-14.8% (inactive)

SMILES	inhibition
CCOc1cc(N2CCOCC2)c(OCC)cc1NC(=O)COc1ccccc1[N+](=O)[O-]	23.9% (inactive)
Cn1cc(C2N3CC4(C)CN2CC(C)(C3)C4=O)c2ccccc21 (stereo unspecified)	4.5% (inactive)
O=C(/C=C/c1ccc2c(c1)OCO2)NCCSCc1ccc(Cl)cc1Cl	12.8% (inactive)
CCCCNC(=O)c1ccc(CNS(=O)(=O)c2ccc(Br)cc2)cc1	4.4% (inactive)
Cc1ccc(S(=O)(=O)/N=C2/C=C(C3C(=O)CC(C)(C)CC3=O)C(=O)c3ccccc32)cc1	-3.6% (inactive)
CC(C)(C)c1ccc(C(=O)NNc2cc(N3CCOCC3)nc(N3CCOCC3)n2)cc1	48.8% (inactive)
COC(=O)c1ccc(CC(=O)c2ccc(O)cc2O)o1	-59.1% (inactive)
Cc1cc(NC(=O)CSc2nnc(C3CC3)n2-c2ccccc2)no1	-7.9% (inactive)
Cc1ccc2c(Cl)cc(Cl)c(OCC(=O)O)c2n1	9.9% (inactive)
CCN1CCc2c(C#N)c(NCc3ccccc3)nc(N(CC)CC)c2C1	0.8% (inactive)
COc1ccccc1C(=O)OCC(=O)Nc1ccc(Cl)cn1	6.1% (inactive)
CC(=O)Nc1ccc(N(C(=O)CNC(=O)c2ccco2)C(C(=O)NCc2ccco2)c2ccccc2F)cc1 (stereo unspecified)	60.4% (active)
CCC(NC(=O)C1CCC1)c1ccc(C)cc1 (stereo unspecified)	3.8% (inactive)
CCCc1nc(N)c(C#N)c(N)c1C#N	3.2% (inactive)
COc1ccccc1-n1cnnc1SCC(=O)N1CCN(S(=O)(=O)c2ccccc2)CC1	4.9% (inactive)
CC1(C)CC(=O)C2=C(C1)N(c1ccc(F)cc1)C(N)=C(C#N)C2c1cccs1 (stereo unspecified)	28.6% (inactive)
N#CC1=C(N)C(C#N)(C#N)C(c2cccnc2)C2CCCC=C12 (stereo unspecified)	50.3% (active)
COc1ccc(NC(=O)c2ccccc2NC(=O)CSc2ccccc2)cc1	2.1% (inactive)
O=[N+]([O-])/C=C/c1c(OCc2ccccc2)ccc2ccccc12	3.1% (inactive)
